Reference: article PMC5540273 (PLoS ONE, 2017)

Legend:
Conditions in all cases: concentration: 1 μM, replicates: in singlicate; n = 1
AAK1 = test system: AAK1
ABL1-nonphosphorylated = test system: ABL1-nonphosphorylated
ABL1-phosphorylated = test system: ABL1-phosphorylated
ABL2 = test system: ABL2
ACVR1B = test system: ACVR1B
ACVR1 = test system: ACVR1
ACVR2A = test system: ACVR2A
ACVR2B = test system: ACVR2B
ACVRL1 = test system: ACVRL1
ADCK3 = test system: T1, ADCK3
T1 construct: gene CABC1
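Note: KINOMEscan kinase panel screen.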

**Q.** Which results are given for CCNC(=O)/C=C/c1n[nH]c2cc(Sc3ccccc3C(=O)NC)ccc12?
**A.** %Inh (AAK1): 29%; %Inh (ABL1-nonphosphorylated): 98.5%; %Inh (ABL1-phosphorylated): 89%; %Inh (ABL2): 24%; %Inh (ACVR1B): 24%; %Inh (ACVR1): 12%; %Inh (ACVR2A): 20%; %Inh (ACVR2B): 15%; %Inh (ACVRL1): 0%; %Inh (ADCK3): 4%

**Q.** What does the source list for Nc1ncc(-c2ccc3nccc(-c4ccncc4)c3c2)cc1S(=O)(=O)N1CCCCC1 [GSK1693850]?
**A.** %Inh (AAK1): 0%; %Inh (ABL1-nonphosphorylated): 0%; %Inh (ABL1-phosphorylated): 0%; %Inh (ABL2): 9%; %Inh (ACVR1B): 0%; %Inh (ACVR1): 53%; %Inh (ACVR2A): 2%; %Inh (ACVR2B): 9%; %Inh (ACVRL1): 37%; %Inh (ADCK3): 65%

**Q.** CS(=O)(=O)c1cccc(CNc2nc(Nc3ccc4c(c3)CCC(=O)N4)ncc2C(F)(F)F)c1 was tested. Which “%Inh” value (AAK1) did it give?
**A.** 21%

**Q.** What about the “%Inh” value (ABL1-nonphosphorylated) of the same compound?
**A.** 54%

**Q.** What about the “%Inh” value (ABL1-phosphorylated) of the same compound?
**A.** 16%

**Q.** And the “%Inh” value (ABL2)?
**A.** 0%

**Q.** What about the “%Inh” value (ACVR1B) of the same compound?
**A.** 0%

**Q.** What about the “%Inh” value (ACVR1) of the same compound?
**A.** 0%

**Q.** And the “%Inh” value (ACVR2A)?
**A.** 0%

**Q.** What about the “%Inh” value (ACVR2B) of the same compound?
**A.** 0%

**Q.** What about the “%Inh” value (ACVRL1) of the same compound?
**A.** 0%

**Q.** What about the “%Inh” value (ADCK3) of the same compound?
**A.** 0%

**Q.** What does the source list for Cc1ccc(NC(=O)c2ccnc(N3CCCCC3)c2)cc1-c1ccc(C(=O)NCC2CC2)cc1 [GW775610]?
**A.** %Inh (AAK1): 0%; %Inh (ABL1-nonphosphorylated): 55%; %Inh (ABL1-phosphorylated): 0%; %Inh (ABL2): 54%; %Inh (ACVR1B): 0%; %Inh (ACVR1): 0%; %Inh (ACVR2A): 0%; %Inh (ACVR2B): 0%; %Inh (ACVRL1): 0%; %Inh (ADCK3): 0%

**Q.** With COC(=O)Nc1nc2cc(Oc3ccc(NC(=O)Nc4cccc(SC)c4)cc3)ccc2[nH]1.Cl [GW697999] as the compound, how does the “%Inh” value (AAK1) read?
**A.** 0%

**Q.** What about the “%Inh” value (ABL1-nonphosphorylated) of the same compound?
**A.** 91.4%

**Q.** And the “%Inh” value (ABL1-phosphorylated)?
**A.** 90.1%

**Q.** And the “%Inh” value (ABL2)?
**A.** 76%

**Q.** And the “%Inh” value (ACVR1B)?
**A.** 0%

**Q.** What about the “%Inh” value (ACVR1) of the same compound?
**A.** 0%

**Q.** And the “%Inh” value (ACVR2A)?
**A.** 0%

**Q.** And the “%Inh” value (ACVR2B)?
**A.** 0%

**Q.** What about the “%Inh” value (ACVRL1) of the same compound?
**A.** 0%

**Q.** What about the “%Inh” value (ADCK3) of the same compound?
**A.** 0%

**Q.** With COC(=O)Nc1nc2ccc(Oc3ccc(CC(=O)Nc4cc(C(F)(F)F)ccc4F)cc3)cc2[nH]1 [GW680903] as the compound, how does the “%Inh” value (AAK1) read?
**A.** 4%

**Q.** What about the “%Inh” value (ABL1-nonphosphorylated) of the same compound?
**A.** 35%

**Q.** And the “%Inh” value (ABL1-phosphorylated)?
**A.** 0%

**Q.** And the “%Inh” value (ABL2)?
**A.** 34%

**Q.** And the “%Inh” value (ACVR1B)?
**A.** 0%

**Q.** And the “%Inh” value (ACVR1)?
**A.** 9%

**Q.** And the “%Inh” value (ACVR2A)?
**A.** 0%

**Q.** What about the “%Inh” value (ACVR2B) of the same compound?
**A.** 0%

**Q.** And the “%Inh” value (ACVRL1)?
**A.** 0%

**Q.** What about the “%Inh” value (ADCK3) of the same compound?
**A.** 19%

**Q.** Which “%Inh” value (AAK1) does the source give for Cc1cc(-c2c(-c3ccc(F)cc3)ncn2CCCN2CCOCC2)nc(N)n1 [SB-222517] here?
**A.** 14%

**Q.** What about the “%Inh” value (ABL1-nonphosphorylated) of the same compound?
**A.** 37%

**Q.** What about the “%Inh” value (ABL1-phosphorylated) of the same compound?
**A.** 18%

**Q.** And the “%Inh” value (ABL2)?
**A.** 0%

**Q.** What about the “%Inh” value (ACVR1B) of the same compound?
**A.** 21%

**Q.** What about the “%Inh” value (ACVR1) of the same compound?
**A.** 0%

**Q.** And the “%Inh” value (ACVR2A)?
**A.** 0%

**Q.** What about the “%Inh” value (ACVR2B) of the same compound?
**A.** 0%

**Q.** What about the “%Inh” value (ACVRL1) of the same compound?
**A.** 0%

**Q.** And the “%Inh” value (ADCK3)?
**A.** 1%

**Q.** With N#CC1(c2cccc(C(=O)Nc3cccc(Oc4ccc5nc(NC(=O)C6CC6)sc5n4)c3)c2)CC1 as the compound, how does the “%Inh” value (AAK1) read?
**A.** 3%

**Q.** What about the “%Inh” value (ABL1-nonphosphorylated) of the same compound?
**A.** 100%

**Q.** What about the “%Inh” value (ABL1-phosphorylated) of the same compound?
**A.** 98.7%

**Q.** What about the “%Inh” value (ABL2) of the same compound?
**A.** 95%

**Q.** What about the “%Inh” value (ACVR1B) of the same compound?
**A.** 0%

**Q.** And the “%Inh” value (ACVR1)?
**A.** 0%

**Q.** What about the “%Inh” value (ACVR2A) of the same compound?
**A.** 3%

**Q.** What about the “%Inh” value (ACVR2B) of the same compound?
**A.** 1%

**Q.** And the “%Inh” value (ACVRL1)?
**A.** 0%

**Q.** And the “%Inh” value (ADCK3)?
**A.** 40%

**Q.** Which “%Inh” value (AAK1) does the source give for Cc1ccc(NC(=O)c2ccc(Cl)c(Cl)c2)cc1-c1ccc(C(=O)Nc2ccncc2)cc1 [GSK1398460] here?
**A.** 8%

**Q.** And the “%Inh” value (ABL1-nonphosphorylated)?
**A.** 26%

**Q.** And the “%Inh” value (ABL1-phosphorylated)?
**A.** 4%

**Q.** And the “%Inh” value (ABL2)?
**A.** 41%

**Q.** What about the “%Inh” value (ACVR1B) of the same compound?
**A.** 0%

**Q.** And the “%Inh” value (ACVR1)?
**A.** 6%

**Q.** And the “%Inh” value (ACVR2A)?
**A.** 0%

**Q.** And the “%Inh” value (ACVR2B)?
**A.** 2%

**Q.** And the “%Inh” value (ACVRL1)?
**A.** 0%

**Q.** What about the “%Inh” value (ADCK3) of the same compound?
**A.** 9%
